Assay in all cases: NCI-60 one-dose screen, 48 h (100 = growth as untreated, 0 = no growth, -100 = all killed)
What all share (details): 10 µM unless noted

For assay [1], the system named is HCT-15 colon.
The subject of assay [2] is HT29 colon.
Assay [3] concerns SNB-75 CNS.
In assay [4] the test system is SNB-19 CNS.
Assay [5] relates to U251 CNS.
For assay [6], the system named is PC-3 prostate.
Assay [7] concerns SK-MEL-5 melanoma.
In assay [8] the test system is UACC-62 melanoma.
For assay [9], the system named is LOX IMVI melanoma.
The subject of assay [10] is SK-MEL-28 melanoma.

For 24 compounds, growth results are on record in PubChem BioAssay (NCI).

The structures appear in SMILES notation. “And” between values parts separate entries of the source, which are not always exact repeats. Identical values can stand only once. Compounds without any hit were thinned out: in the full panel of roughly 83,000, 20% have a hit.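 Single-dose data. Exposure time 48 hours. Values below 10 considered active.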 The source made the active and inactive calls.

Regarding `CCC(=O)Oc1ccc(OCc2ccccc2)cc1`, the growth in assay [1] was 103% (inactive) and 97% (inactive); in assay [2] it was 98.7% (inactive) and 91.2% (inactive); in [3], 98.2% (inactive) and 105% (inactive); in assay [4] it was 97.7% (inactive) and 96.5% (inactive); in assay [5], 87.7% (inactive) and 80.8% (inactive); in assay [6] it was 77.6% (inactive) and 58.7% (inactive). Moreover, the growth is 84.1% (inactive) and 73.6% (inactive) in assay [7]; 81.8% (inactive) and 79.9% (inactive) in [8]; 88.8% (inactive) and 84.7% (inactive) in assay [9]; 122% (inactive) and 111% (inactive) in assay [10].

Turning to `Cc1c(Cl)c(C)c(Cc2c(C)c(Cl)c(C)c(Cl)c2O)c(O)c1Cl`, the growth in [1] is 5.02% (active); in assay [2] it was 34% (inactive); in assay [3], 25% (inactive); in [4], 10.6% (inactive); in assay [5], 8.95% (active); in [6], 8.74% (active). Also, the growth in [7] was -69.7% (active); in assay [8], 18.2% (inactive); in assay [9], 4.09% (active); in assay [10] it was 26.1% (inactive).

With `CCOC(=O)c1ccc(C(=N)N)cc1`, the growth in assay [1] was 103% (inactive); in [2] it was 106% (inactive); in assay [3] it was 100% (inactive); in assay [4], 113% (inactive); in assay [5] it was 100% (inactive); in assay [6], 89.6% (inactive). Also, the growth in assay [7] was 107% (inactive); in [8], 108% (inactive); in assay [9], 97.9% (inactive); in [10], 120% (inactive).

Regarding `COc1ccc(/C=N/Nc2nc3ccccc3s2)cc1`, the growth in assay [1] is 90.4% (inactive); in [2] it was 92.3% (inactive); in assay [3] it was 80.5% (inactive); in [4], 99% (inactive); in assay [5], 85.9% (inactive); in [6], 81.2% (inactive). Besides, the growth in assay [7] was 91.6% (inactive); in assay [8], 83% (inactive); in assay [9], 95.4% (inactive); in [10], 99.2% (inactive).

For the compound `CCCC(=O)Oc1ccc2ccccc2c1`, the growth in [1] was 109% (inactive); in [2], 103% (inactive); in [3], 105% (inactive); in [4], 101% (inactive); in assay [5], 95.5% (inactive); in assay [6], 73.1% (inactive). The growth in [7] is 97.3% (inactive); in assay [8], 100% (inactive); in assay [9], 101% (inactive); in assay [10], 114% (inactive).

For `OCCCc1ccccc1`, the growth is 100% (inactive) in [1]; 94.9% (inactive) in assay [2]; 88.7% (inactive) in assay [3]; 99.3% (inactive) in assay [4]; 95.6% (inactive) in assay [5]; 100% (inactive) in assay [6]. Besides, the growth in assay [7] is 103% (inactive); in assay [8] it was 96.2% (inactive); in assay [9], 107% (inactive); in assay [10], 108% (inactive).

As to `O=c1[nH]c(=S)[nH]n1C(=S)n1[nH]c(=S)[nH]c1=O`, the growth is 112% (inactive) in [1]; 106% (inactive) in assay [2]; 92% (inactive) in [3]; 99.9% (inactive) in assay [4]; 93.6% (inactive) in [5]; 83.3% (inactive) in assay [6]. Further, the growth in [7] is 93% (inactive); in [8], 94.4% (inactive); in [9] it was 95.6% (inactive); in [10], 114% (inactive).

On to `Nc1nc(-c2ccccn2)cc(-c2cc(-c3ccccn3)nc(N)n2)n1`, for which the growth in assay [1] is 97% (inactive); in assay [2], 120% (inactive); in [3] it was 143% (inactive); in assay [4] it was 101% (inactive); in assay [5], 109% (inactive); in [6], 99.3% (inactive). Further, the growth in assay [7] was 105% (inactive); in assay [8] it was 102% (inactive); in assay [9] it was 96.5% (inactive); in assay [10], 113% (inactive).

Turning to `O=C1C=CC(=O)N1Cc1ccco1`, the growth is 11.6% (inactive) in assay [1]; 34.1% (inactive) in [2]; 101% (inactive) in assay [3]; 91% (inactive) in [4]; 81.4% (inactive) in assay [5]; 81.6% (inactive) in assay [6]. The growth is 86.4% (inactive) in assay [7], 86.4% (inactive) in assay [8], 76.6% (inactive) in [9] and 113% (inactive) in assay [10].

Turning to `CCN(CC)C(=S)SCCO`, the growth in assay [1] is 107% (inactive); in [2], 99.8% (inactive); in assay [3], 89.4% (inactive); in assay [4] it was 104% (inactive); in assay [5], 98.2% (inactive); in [6], 103% (inactive). Also, the growth is 99.7% (inactive) in [7], 107% (inactive) in assay [8], 97% (inactive) in assay [9] and 112% (inactive) in [10].

Consider `O=c1[nH]nnc2cc(Cl)ccc12`, for which the growth in assay [1] was 93.9% (inactive) and 104% (inactive); in assay [2], 109% (inactive) and 129% (inactive); in [3] it was 87.1% (inactive) and 83% (inactive); in assay [4] it was 104% (inactive) and 103% (inactive); in assay [5], 97.3% (inactive) and 93.8% (inactive); in [6] it was 103% (inactive) and 90.7% (inactive). The growth in assay [7] is 100% (inactive); in assay [8], 99.8% (inactive) and 101% (inactive); in [9], 101% (inactive); in [10], 117% (inactive) and 109% (inactive).

On to `COC(=O)C(Cc1cn(C(C)=O)c2ccccc12)P(=O)(OC)OC` (stereo not given), for which the growth in assay [1] is 103% (inactive); in assay [2], 108% (inactive); in [3], 89.5% (inactive); in assay [4], 104% (inactive); in assay [5], 101% (inactive); in assay [6] it was 88.6% (inactive). Besides, the growth in assay [7] was 96.8% (inactive); in assay [8], 93.1% (inactive); in [9], 92.7% (inactive); in assay [10], 114% (inactive).

Take `CCCCNC(=O)c1ccccc1C`: the growth in [1] is 93.4% (inactive); in assay [2], 102% (inactive); in [3] it was 99% (inactive); in assay [4], 98.2% (inactive); in assay [5] it was 99.3% (inactive); in [6], 88.2% (inactive). Further, the growth is 93.3% (inactive) in [7], 101% (inactive) in assay [8], 96.9% (inactive) in [9] and 101% (inactive) in [10].

With `Clc1ccc2sc(-c3ccccc3)nc2c1`, the growth in assay [1] is 100% (inactive); in assay [2] it was 95.1% (inactive); in [3] it was 67.7% (inactive); in assay [4] it was 97.6% (inactive); in [5] it was 105% (inactive); in [6], 88% (inactive). In addition, the growth is 91% (inactive) in assay [7], 86.2% (inactive) in [8], 101% (inactive) in [9] and 106% (inactive) in [10].

On to `Nc1ccc2ccc(NS(=O)(=O)N3CCCCC3)cc2c1`, for which the growth is 18.6% (inactive) in [1]; 4.34% (active) in assay [2]; 30.1% (inactive) in assay [3]; 40.3% (inactive) in assay [4]; 23.3% (inactive) in [5]; 43.6% (inactive) in assay [6]. The growth in [7] was 25.3% (inactive); in assay [8], 16.7% (inactive); in assay [9], 46.6% (inactive); in assay [10], 55.8% (inactive).

For `CCN(CC)Cc1cc2[nH]c3c4ccc(Cl)cc4ncc3c2cc1OC`, the growth in assay [1] is 45.9% (inactive) and 16.8% (inactive); in assay [2] it was 10.2% (inactive) and 9.65% (active); in assay [3], 74.9% (inactive) and 84.7% (inactive); in assay [4], 104% (inactive) and 103% (inactive); in [5] it was 3.79% (active) and 64.8% (inactive); in assay [6] it was 52.4% (inactive) and 70% (inactive). Also, the growth was -97.7% (active) in [7]; 35% (inactive) and 110% (inactive) in assay [8]; -71.8% (active) and -38.7% (active) in [9]; -90% (active) and 115% (inactive) in [10].

As for `COc1cc(Cl)ccc1C`, the growth in [1] is 14.3% (inactive); in assay [2], 27.1% (inactive); in assay [3], 110% (inactive); in assay [4] it was 79% (inactive); in assay [5], 78% (inactive); in [6] it was 74.1% (inactive). The growth in [7] was 96.3% (inactive); in assay [8], 66.4% (inactive); in [9], 77.1% (inactive); in assay [10], 112% (inactive).

With `Nc1ccccc1SC(CC(=O)c1ccccc1)c1cccc([N+](=O)[O-])c1` (stereo not given), the growth in assay [1] was 66.3% (inactive) and 49.4% (inactive); in assay [2], 11.5% (inactive) and 30.2% (inactive); in assay [3] it was 74.9% (inactive) and 78.1% (inactive); in [4], 89.8% (inactive); in assay [5], 57.5% (inactive) and 61.1% (inactive); in assay [6], 75% (inactive) and 71.6% (inactive). In addition, the growth in assay [7] is 96.3% (inactive); in [8], 85.5% (inactive) and 94% (inactive); in [9] it was 33.5% (inactive) and 10.9% (inactive); in [10], 96% (inactive) and 102% (inactive).

With `CCCCCCCCCCCCCCCCC(=O)O`, the growth in [1] was 102% (inactive); in [2], 97.7% (inactive); in [3] it was 101% (inactive); in [4], 105% (inactive); in [5], 98% (inactive); in assay [6] it was 104% (inactive). The growth in [7] was 100% (inactive); in assay [8] it was 101% (inactive); in assay [9] it was 98.4% (inactive); in [10], 117% (inactive).

In the case of `CC(=O)/C(N=Nc1ccc(S(=O)(=O)c2ccc(N=N/C(C(C)=O)=C(/C)O)cc2)cc1)=C(\C)O`, the growth in assay [1] was 106% (inactive); in assay [2], 102% (inactive); in [3], 97.7% (inactive); in assay [4], 114% (inactive); in [5], 101% (inactive); in assay [6] it was 92.1% (inactive). Further, the growth was 108% (inactive) in assay [7], 114% (inactive) in assay [8], 99.1% (inactive) in [9] and 113% (inactive) in assay [10].

Turning to `Cc1nc(Nc2ccc(Cl)cc2)c2cnn(-c3ccccc3)c2n1`, the growth in assay [1] was 94.8% (inactive); in [2] it was 97.2% (inactive); in assay [3], 86.6% (inactive); in assay [4], 102% (inactive); in [5], 98.8% (inactive); in assay [6] it was 99.6% (inactive). The growth in assay [7] was 94.4% (inactive); in assay [8], 100% (inactive); in assay [9] it was 97.9% (inactive); in assay [10] it was 102% (inactive).

Regarding `OCCS`, the growth in [1] was 104% (inactive); in assay [2] it was 97% (inactive); in [3], 91.1% (inactive); in assay [4], 108% (inactive); in [5] it was 95.3% (inactive); in assay [6], 99.8% (inactive). Also, the growth in assay [7] was 100% (inactive); in [8] it was 103% (inactive); in assay [9], 96.2% (inactive); in assay [10] it was 109% (inactive).

Consider `O=C1c2ccccc2C(c2ccccc2)C1c1ccccc1` (stereo not given), for which the growth in assay [1] was 71.8% (inactive); in [2], 98.9% (inactive); in assay [3] it was 63.5% (inactive); in assay [4], 91.9% (inactive); in assay [5] it was 101% (inactive); in assay [6] it was 80.7% (inactive). The growth in assay [7] is 87.5% (inactive); in assay [8], 67.8% (inactive); in assay [9], 88.5% (inactive); in assay [10], 111% (inactive).

For the compound `O=C1c2ccccc2CN1c1ccccc1`, the growth in assay [1] is 107% (inactive); in [2], 82.4% (inactive); in assay [3], 102% (inactive); in [4], 88.9% (inactive); in [5], 101% (inactive); in assay [6] it was 116% (inactive). The growth was 96.5% (inactive) in [7], 85.9% (inactive) in assay [8], 113% (inactive) in assay [9] and 120% (inactive) in assay [10].
